Values joined by “and” are separate entries in the source; they are usually repeats but may differ in a detail not shown here. Equal entries are not always repeated. This is part of a sample that, as a whole, favours compounds with a hit. Of some 83,000 tested, about 20% had one in any assay.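 Treatment: one concentration, 48 hours, 96-well format. Scoring: percent growth, with anything below 10 considered active.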 Active and inactive are the calls of the source.
Columns and labels:
Experiment in all cases: NCI-60 one-dose screen, 48 h (100 = growth as untreated, 0 = no growth, -100 = all killed)
Settings in all cases: 10 µM unless noted
[1] = tested on: NCI-H23 lung
[2] = tested on: NCI-H226 lung
[3] = tested on: NCI-H322M lung
[4] = tested on: HOP-62 NSCLC
[5] = tested on: NCI-H460 lung
[6] = tested on: HOP-92 NSCLC
[7] = tested on: NCI-H522 lung
[8] = tested on: A549/ATCC NSCLC
[9] = tested on: 786-0 renal
[10] = tested on: COLO 205 colon
[11] = tested on: DU-145 prostate
[12] = tested on: K-562 leukemia
[13] = tested on: MALME-3M melanoma
[14] = tested on: MDA-MB-231 breast
[15] = tested on: RXF 393 renal
[16] = tested on: SF-268 CNS
[17] = tested on: SF-295 CNS
[18] = tested on: SF-539 CNS
[19] = tested on: UACC-257 melanoma
[20] = tested on: M14 melanoma

Compound	growth [1]	growth [2]	growth [3]	growth [4]	growth [5]	growth [6]	growth [7]	growth [8]	growth [9]	growth [10]	growth [11]	growth [12]	growth [13]	growth [14]	growth [15]	growth [16]	growth [17]	growth [18]	growth [19]	growth [20]
CCN(CC)CCCC(C)Nc1ccnc2cc(Oc3ccccc3)ccc12 (stereo not given)	90.1% (inactive) and 78.7% (inactive)	99.7% (inactive) and 112% (inactive)	84.7% (inactive) and 105% (inactive)	68.9% (inactive) and 83.2% (inactive)	69.7% (inactive) and 96.5% (inactive)	-6.39% (active) and 60.3% (inactive)	55.9% (inactive)	58.7% (inactive) and 86.6% (inactive)	64.3% (inactive) and 84.6% (inactive)	47.6% (inactive) and 60.2% (inactive)	91.4% (inactive) and 87.4% (inactive)	1.73% (active) and 41.2% (inactive)	78% (inactive) and 89.4% (inactive)	40.1% (inactive) and 34.1% (inactive)	17.8% (inactive) and 70.7% (inactive)	54.5% (inactive) and 67.1% (inactive)	81.5% (inactive) and 74.9% (inactive)	1.83% (active) and 4.93% (active)	-67.2% (active) and -56.4% (active)	-43.4% (active) and -81.6% (active)
Cc1cc(C)c(N)c(Br)c1	101% (inactive) and 83.8% (inactive)	106% (inactive)	130% (inactive) and 105% (inactive)	92.6% (inactive) and 165% (inactive)	114% (inactive) and 101% (inactive)	82.2% (inactive)	95.2% (inactive) and 87.9% (inactive)	104% (inactive) and 106% (inactive)	102% (inactive) and 93.6% (inactive)	102% (inactive) and 105% (inactive)	122% (inactive) and 109% (inactive)	107% (inactive) and 96.5% (inactive)	105% (inactive) and 95.4% (inactive)	112% (inactive) and 98.8% (inactive)	116% (inactive) and 103% (inactive)	105% (inactive) and 103% (inactive)	127% (inactive) and 110% (inactive)	108% (inactive) and 92.9% (inactive)	106% (inactive) and 105% (inactive)	103% (inactive)
O=CC(O)C(O)C(O)CO (stereo not given)	13.3% (inactive) and 100% (inactive)	93.9% (inactive) and 101% (inactive)	101% (inactive) and 96.6% (inactive)	114% (inactive) and 97.6% (inactive)	98.7% (inactive) and 111% (inactive)	119% (inactive)	33.4% (inactive)	102% (inactive)	104% (inactive) and 97.6% (inactive)	97.7% (inactive) and 106% (inactive)	107% (inactive) and 108% (inactive)	114% (inactive) and 99.3% (inactive)	122% (inactive)	92.5% (inactive) and 125% (inactive)	104% (inactive)	107% (inactive) and 100% (inactive)	121% (inactive)	88.1% (inactive) and 111% (inactive)	106% (inactive)	113% (inactive) and 98% (inactive)
Cc1nn(-c2ccccc2)nc1C(=O)Nc1ccccc1C(=O)NCC1CC1	102% (inactive) and 77.6% (inactive)	98.1% (inactive) and 45.7% (inactive)	111% (inactive) and 76.7% (inactive)	96.7% (inactive) and 46.1% (inactive)	94.3% (inactive) and 26.8% (inactive)	75.8% (inactive)	91.9% (inactive)	67.8% (inactive) and 38.7% (inactive)	110% (inactive) and 35.1% (inactive)	95.3% (inactive) and 52.8% (inactive)	109% (inactive) and 62.6% (inactive)	91.4% (inactive) and 44.3% (inactive)	135% (inactive) and 97% (inactive)	79.8% (inactive) and 23.6% (inactive)	105% (inactive) and 77.4% (inactive)	123% (inactive) and 91% (inactive)	114% (inactive) and 59.5% (inactive)	88.8% (inactive) and 30.9% (inactive)	111% (inactive)	105% (inactive) and 81.8% (inactive)
CCOc1ccc(Nc2c3ccccc3nc3ccccc23)cc1	92.1% (inactive) and 36.3% (inactive) and 18.6% (inactive)	-12.9% (active) and 19.1% (inactive)	99.3% (inactive) and 44.4% (inactive) and 38.3% (inactive)	92.5% (inactive) and 37.1% (inactive) and 42.1% (inactive)	93.6% (inactive) and 3.2% (active) and 4.66% (active)	72.2% (inactive) and -5.95% (active) and -4.39% (active)	10.1% (inactive) and 35.9% (inactive)	87.5% (inactive) and 12.3% (inactive) and 21% (inactive)	84.8% (inactive) and 30.1% (inactive) and 43.7% (inactive)	103% (inactive) and -11.2% (active) and 24.5% (inactive)	104% (inactive) and 23.1% (inactive) and 35.2% (inactive)	81.3% (inactive) and 6.44% (active) and 3.81% (active)	99% (inactive) and 5.36% (active) and 13.2% (inactive)	94.2% (inactive) and 45.9% (inactive) and 48.4% (inactive)	83.7% (inactive) and -4.09% (active) and 10% (active)	108% (inactive) and 34.7% (inactive) and 45.7% (inactive)	65.7% (inactive) and 28.8% (inactive) and 17.1% (inactive)	94.5% (inactive) and 17.9% (inactive) and 11% (inactive)	96% (inactive) and 24.7% (inactive) and 44.7% (inactive)	95% (inactive) and 19.4% (inactive) and 40.4% (inactive)
CCC(O)c1ccccc1 (stereo not given)	112% (inactive) and 113% (inactive)	96.1% (inactive) and 109% (inactive)	114% (inactive) and 105% (inactive)	87.2% (inactive) and 109% (inactive)	106% (inactive) and 104% (inactive)	117% (inactive) and 91.6% (inactive)	101% (inactive) and 86.4% (inactive)	104% (inactive) and 99.4% (inactive)	94.6% (inactive) and 106% (inactive)	128% (inactive) and 111% (inactive)	120% (inactive) and 118% (inactive)	96.8% (inactive) and 104% (inactive)	114% (inactive) and 111% (inactive)	95.9% (inactive) and 112% (inactive)	8.94% (active) and 98.9% (inactive)	113% (inactive)	95% (inactive) and 115% (inactive)	89.2% (inactive) and 105% (inactive)	135% (inactive) and 85.4% (inactive)	100% (inactive)
CN(C)CCCNC1=C(Cl)C(=O)c2ccccc2C1=O	-41.4% (active) and -79.2% (active)	102% (inactive) and 97.7% (inactive)	92.4% (inactive) and 98.7% (inactive)	78.8% (inactive) and 85.1% (inactive)	78.9% (inactive) and 83.8% (inactive)	108% (inactive) and 107% (inactive)	80.4% (inactive) and -30.3% (active)	94.3% (inactive) and 85.1% (inactive)	99.5% (inactive) and 79.4% (inactive)	-73.7% (active) and -85.8% (active)	75.2% (inactive) and 31.7% (inactive)	-46.7% (active) and -23.9% (active)	-82.7% (active) and -88.9% (active)	69.6% (inactive) and 41.9% (inactive)	122% (inactive) and 2.27% (active)	102% (inactive) and 75% (inactive)	87% (inactive) and 72.2% (inactive)	102% (inactive) and 101% (inactive)	28.4% (inactive) and -96.6% (active)	-87% (active) and -99.1% (active)
